Luc counter = Kinase-Glo luciferase inhibition (counter-screen); Q27757; Kinase-Glo luciferase, ATP luminescence, 8 min; Potency, µM (highest dose often 38.3 µM), for the others: top-dose activity change, negative = inhibition, most hits filed as inhibitors; 200,000 compounds, 0.28% hits; further: nearly all actives have a fitted effect of over 60% in size
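Recombinant Kinase-Glo luciferase, 10 uM ATP (linear range), luciferin; imidazole pH 7.2 / KCl / MgCl2 / Tween / BSA buffer; 8 min RT; luminescence.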
GAA inh = blocks human lysosomal alpha-glucosidase. Potency, µM (doses to about 76.9 µM), for the others: at the highest dose activity change, negative = inhibition, actives largely listed as inhibitors. 200,000 compounds, 0.005% hits. purified human GAA, 4-MU-alpha-glucoside fluorescence;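 further: plate controls were uninhibited enzyme wells for no effect and no-enzyme background for full effect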
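Endpoint fluorogenic read: 20 min room-temperature reaction of 4 nM human alpha-glucosidase with 400 uM 4-methylumbelliferyl-alpha-D-pyranoside, pH 5.0, quenched with 1M NaOH/1M glycine pH 10. AC50 from Hill modeling.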
N370S GC = inhibits or activates N370S mutant glucocerebrosidase; P04062; N370S GC spleen homogenate, 4MU-glucoside fluorescence; Potency, µM (top dose mostly 59.4 µM), without a hit: at the top dose activity change, negative = inhibition, actives largely listed as inhibitors; 330,000 compounds, 0.092% hits; AID 2101;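 further: 0% = full enzyme activity and -100% = no enzyme basal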
GAA spleen mod = inhibits or activates alpha-glucosidase in human spleen homogenate; 240,000 compounds, 0.006% hits; human spleen homogenate, 4-MU-alpha-glucoside fluorescence; P10253; AID 2112; Potency, µM (series often up to 79.9 µM), inactives show at the top dose activity change, negative = inhibition, usual class: inhibitors;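 further: 0% = enzyme with vehicle and -100% = no enzyme basal signal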
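Human spleen homogenate (1 ug) with 4-methylumbelliferyl-alpha-D-glucopyranoside (1 mM final) in 50 mM citrate/phosphate pH 5.0, 0.01% Tween-20; 40 min at 37 C. Stopped at pH 10; 4-MU fluorescence Ex 365/Em 440 nm; AC50 by Hill fit.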
LMNA splice mod = LMNA splicing modulation; 200,000 compounds, 0.01% hits; Potency, µM (doses to about 46.1 µM), for the others: at the highest dose ratio change, negative = inhibition, usual class: inhibitors; HeLa LMNA splicing GFP/RFP minigene ratio, 48 h; AID 1487; active means well fitted inhibition curve with a large enough effect in the signal ratio, with a control signal flat, not every such curve was filed as active; inconclusive means small, poorly fitted or top-dose-only effect, or effect the other way, or a change in a side signal; the % refers to the signal ratio
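S3 HeLa stable clones carrying a lamin A-EGFP splicing minigene plus DsRed2 were seeded at 600 cells/well in Opti-MEM with 2% FBS, pin-dosed and incubated 48 h at 37°C. Acumen cytometry (488 nm) gave the GFP/RFP total-intensity ratio.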
GAA glycogen = inhibitors or activators of human alpha-glucosidase glycogen cleavage. P10253. recombinant GAA, glycogen substrate, Amplex Red glucose oxidase fluorescence. Potency, µM (top dose mostly 76.4 µM), for the others: at the highest dose activity change, negative = inhibition, usual class: inhibitors. 300,000 compounds, 0.38% hits. AID 2100;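 further: 0% = full enzyme reaction and -100% = no-enzyme basal signal; the screen sought inhibitors and activators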
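Recombinant human enzyme (4 nM); glycogen substrate; 37 C, 40 min, pH 5.0. Readout: coupled glucose oxidase/Amplex Red fluorescence.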
* hit, by the source's call; [ ] = another dose, or the depositor's remark. Most compounds without a hit are left out; they make up all but 0.52% or so of the library. Unless noted, the call rests on the fitted dose curve; in most records, active means well fitted curve in the direction sought with a large enough effect; inconclusive means small, poorly fitted or top-dose-only effect, or another doubt; inactive means no such curve, though single readings can be large; an effect the other way counts as inactive or inconclusive. Unless noted, on the % scale 0 is the no-effect control and ±100 the full control effect; potency means the concentration at half of the fitted maximal effect.

What do the screens show for `CCOc1ccc2c(c1)-c1c(ssc1=S)C(C)(C)N2`?
Luc counter: -4.5%; GAA inh: -3.3%; N370S GC: -3.8%; GAA spleen mod: inconclusive; LMNA splice mod: -24.3%; GAA glycogen: 20µM*

What do the screens show for `COc1ccc(/C=C/C(=O)c2ccccn2)cc1`?
Luc counter: 3.98µM*; GAA inh: -6.1%; N370S GC: -4.4%; GAA spleen mod: 8.7%; LMNA splice mod: -1.1%[46 µM]; GAA glycogen: -8.5%

What do the screens show for `COC(=O)CCC(=O)OC1(C)C(=O)C=C2C=C(CCCNC(=O)OC(C)(C)C)OC=C2C1=O` (stereo unspecified)?
Luc counter: -0.4%; N370S GC: -1.6%; GAA spleen mod: 1.9%

Results for CCOC(=O)C1=C(c2ccccc2)NC(=O)NC1c1cc(Cl)c(O)c(OC)c1 (stereo unspecified) ?
Luc counter: 0.1%; GAA inh: -2.6%; N370S GC: 0.8%; GAA spleen mod: -3.1%; GAA glycogen: -28.7%

How did Nc1sc(-c2ccccc2)cc1C(=O)O do in these assays?
Luc counter: 6.3%; GAA inh: 1.3%; N370S GC: 3.7%; GAA spleen mod: -1.2%; LMNA splice mod: 2.6%; GAA glycogen: 24.9µM*

Results for CC(C)Nc1nc(NC(C)C)nc(N(C)C(N)=O)n1 ?
Luc counter: 0.6%; GAA inh: 8.1%; N370S GC: 3.3%; GAA spleen mod: -2.6%; LMNA splice mod: 9.9%; GAA glycogen: 3.8%

Results for CCOc1ccc(N(CC(=O)NCCc2ccc(Cl)cc2)S(=O)(=O)c2c(C)[nH]c(=O)[nH]c2=O)cc1 ?
Luc counter: -1.8%; GAA inh: 1.3%; N370S GC: 10µM*; GAA spleen mod: 4.8%; GAA glycogen: 6.5%

What do the screens show for `C#CCOCCOCCOCCNc1nc(N2CCN(C(=O)CCCCCCCCCCNC(=O)[C@@H](CCSC)n3cc(CCO)nn3)CC2)nc(N2CCN(C(=O)CCCCCCCCCCNC(=O)[C@H](CCC(=O)O)n3cc(CCCCCN)nn3)CC2)n1`?
N370S GC: -27.2%

What do the screens show for `Nc1cc(C2CCCC2)nn1-c1ccccc1`?
Luc counter: 12.6µM*; GAA inh: 2.2%; N370S GC: 22.9%; GAA spleen mod: -4.7%; LMNA splice mod: inconclusive; GAA glycogen: -6.5%

How did CCOC(=O)C1=C(c2ccccc2)NC(N)=NC1c1ccc(OCc2ccc(Cl)cc2)c(OC)c1 (stereo unspecified) do in these assays?
N370S GC: 22.4µM*; GAA spleen mod: 1.9%; GAA glycogen: -5.0%

Results for COc1cc(C(Nc2ccccn2)c2ccc3ccc(C)nc3c2O)cc(OC)c1O (stereo unspecified) ?
Luc counter: -2.9%; GAA inh: 3.2%; N370S GC: -6.2%; GAA spleen mod: 0.6%; LMNA splice mod: inconclusive; GAA glycogen: 17.6µM*

Results for CCOC(=O)c1cc(-c2ccc(N)cc2)sc1N ?
Luc counter: -1.9%; GAA inh: inconclusive; N370S GC: -21.5%; GAA spleen mod: 2.1%; LMNA splice mod: inconclusive; GAA glycogen: 14µM*

What do the screens show for `Cc1ccc2c(c1)C(N1CCCC1=O)CC(c1ccco1)N2` (stereo unspecified)?
Luc counter: 11.2µM*; GAA inh: inconclusive; N370S GC: -4.4%; GAA spleen mod: -3.2%; LMNA splice mod: 3.8%; GAA glycogen: -3.3%

What do the screens show for `COc1cccc(-c2cn3nc(C)c(C)nc3n2)c1`?
Luc counter: 11.2µM*; GAA inh: 3.9%; N370S GC: -28.8%; GAA spleen mod: -6.5%; LMNA splice mod: 6.4%; GAA glycogen: 5.1%

What do the screens show for `CC(C)COc1cccc(C(=O)Nc2ccc(-c3nc4ncccc4o3)cc2)c1`?
GAA glycogen: -0.9%[76.3 µM]

Results for COC(=O)[C@H]1C2CC3c4[nH]c5ccccc5c4CCN3CC2CC[C@@H]1O (stereo partly specified) ?
N370S GC: -4.4%; GAA spleen mod: 4.4%

Results for C[C@H]1Cc2c(-c3ccccc3)nc3c(c2CO1)CN(C(=O)NCCc1c[nH]c2ccccc12)CC3 ?
Luc counter: -3.9%[7.66 µM]; N370S GC: -11.0%[12.8 µM]; GAA spleen mod: 0.7%[17.4 µM]; LMNA splice mod: inconclusive

What do the screens show for `Fc1ccccc1-c1nc(NCc2ccco2)c2ccccc2n1`?
Luc counter: -1.8%; GAA inh: 3.7%; N370S GC: 11.2µM*; GAA spleen mod: 1.2%; GAA glycogen: -14.7%

How did CC(=O)/C(=N/Nc1cccc(Cl)c1)N1CCOCC1 do in these assays?
Luc counter: -4.2%; GAA inh: -2.4%; N370S GC: 1.5%; GAA spleen mod: 2.0%; LMNA splice mod: 11.0%; GAA glycogen: 14µM*

Results for CN(C(=O)CSc1nc2ccc(NC(=O)c3cccs3)cc2s1)c1ccccc1 ?
LMNA splice mod: -0.5%[46 µM]; GAA glycogen: -8.9%[76.3 µM]

Results for COc1ccc(/C=C/C(=O)c2ccccc2O)cc1 ?
Luc counter: inconclusive; GAA inh: -4.8%; N370S GC: 3.7%[12.8 µM]; GAA spleen mod: 5.4%[17.4 µM]; LMNA splice mod: -1.2%; GAA glycogen: 1.5%

How did COc1cccc(C(=O)Nc2nc3ccccc3[nH]2)c1 do in these assays?
Luc counter: 12.6µM*; GAA inh: -2.5%; N370S GC: 5.7%; GAA spleen mod: 3.4%; LMNA splice mod: 0.3%; GAA glycogen: 1.4%

How did O=C(O)CCc1ccccc1OC(=O)c1ccccc1 do in these assays?
N370S GC: 4.2%; GAA spleen mod: -1.4%; GAA glycogen: 2.1%

How did CCN(CC(=O)O)C(=O)c1cccnc1 do in these assays?
Luc counter: -5.3%[7.66 µM]

What do the screens show for `COc1ccc2c(Cl)c(C(=O)NN)sc2c1`?
Luc counter: -2.4%; GAA inh: -0.9%; N370S GC: 7.1%; GAA spleen mod: -6.7%; LMNA splice mod: inconclusive; GAA glycogen: 15.7µM*

Results for CC(C)Nc1nc(NC(C)C)nc(N(C)N)n1 ?
Luc counter: -2.2%; GAA inh: -2.5%; GAA spleen mod: 1.4%; LMNA splice mod: 12.6%; GAA glycogen: 28.2µM*

How did O=C(NNc1nc2c(F)cccc2s1)C1COc2ccccc2O1 (stereo unspecified) do in these assays?
Luc counter: -0.7%; GAA inh: -16.7%; N370S GC: 3.6%; GAA spleen mod: -2.3%; GAA glycogen: 4.43µM*

Results for CC(=O)/C(=N/Nc1ccccc1)N1CCOCC1 ?
Luc counter: -1.5%; GAA inh: -4.8%; N370S GC: -5.0%; GAA spleen mod: -15.7%; LMNA splice mod: 8.6%; GAA glycogen: 10µM*

How did CCN1CCN(CC(=O)N2CCCC(C(=O)c3ccc(Oc4ccccc4)cc3)C2)CC1 (stereo unspecified) do in these assays?
Luc counter: -4.8%; GAA inh: 6.5%; N370S GC: inconclusive; GAA spleen mod: -19.2%; LMNA splice mod: inconclusive; GAA glycogen: 7.94µM*

What do the screens show for `N#CC(C#N)=C1C=C2C=C(N3CCCCC3)CCC2CC1` (stereo unspecified)?
Luc counter: -1.1%; GAA inh: -0.8%; N370S GC: 9.6%; GAA spleen mod: -4.4%; LMNA splice mod: inconclusive; GAA glycogen: -6.3%
